Screening data as filed in PubChem.
3CLpro inhibitor: SARS-CoV 3CLpro protease inhibition | P0C6X7 | recombinant SARS-CoV 3CLpro, quenched FRET peptide cleavage | inhibition, % at 6 µM | 290,000 compounds, 0.14% hits; in the data active means inhibition above about 12%
PrP UTR inh: suppresses PrP 5' UTR mRNA reporter expression; cell-based PrP 5' UTR mRNA reporter, plate reader; inhibition, % (concentration not given with the values); 340,000 compounds, 0.35% hits; in the data active means inhibition above about 52%; further: 0 = median of the neutral control wells
PrPC surface inh: cell surface PrPC inhibition, primary TR-FRET screen | P04156 | TR-FRET read-out | inhibition, % at 13.8 µM | 370,000 compounds, 0.43% hits | AID 720596; in the data active means inhibition above about 24%; further: 0% = median of the test wells and 100% = reference compound wells
BJeLR lethal: kills HRASV12-expressing BJeLR cells | BJeLR (HRASV12) viability, CellTiter-Glo ATP luminescence, 48 h | inhibition, % (no concentration beside the values) | 300,000 compounds, 0.17% hits | AID 1554; in the data active means inhibition above about 50%
PriA SSB inh: blocks PriA binding to SSB C-terminal tail | AlphaScreen SSBct-PriA binding, biotinylated peptide | inhibition, % at 33 µM | 430,000 compounds, 0.6% hits | AID 1272365; in the data active means inhibition mostly above about 37%, no sharp cut-off; inactive means mostly below about 20%;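 further: plate controls were negative control peptide for no effect and reference peptide for full effect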
Active calls of the source: *; x = not tested or not shown; ! = repeats disagree. Most compounds without a hit are left out; they make up all but 1.2% or so of the library.

SMILES	3CLpro inhibitor	PrP UTR inh	PrPC surface inh	BJeLR lethal	PriA SSB inh
CN1CCN([C@@H](CNC(=O)C2CCCCC2)c2ccc(F)cc2)CC1	x	x	x	x	-3
Cc1ccccc1NC(=S)c1ccc2ccccc2n1	0	-33	4	-6	65*!
O=C(COc1ccc2ccccc2c1)NCCOc1ccc2c(c1)OCO2	x	x	x	x	37*
Cc1cccc(NC(=S)NN=Cc2ccc([N+](=O)[O-])s2)c1	x	x	x	x	39*
CSC(=S)N/N=C(/c1ccccc1)c1ccccn1	x	x	x	x	108*
Cc1csc(NN=Cc2ccccn2)n1	x	x	x	x	58*
COCCN1CCC(CNC(=O)C(C)(C)C)CC1	x	x	x	x	-4
Cc1cc(C)c2nc(N(CCCN(C)C)C(=O)c3ccc(S(=O)(=O)N4CCCCCC4)cc3)sc2c1	x	-6	-18	1	36*!
S=C1NC2(CCCCC2)Cc2ccccc21	2	-11	3	10	44*
COC(C)(C)[C@H](O)COc1c2ccoc2cc2oc(=O)ccc12	2	-5	0	5	-8
COc1cccc(CNC(=O)c2ccc(S(=O)(=O)N3CCOCC3)cc2)c1	x	-27	0	x	-4
Cc1ccc(N=Nc2cc(C)ccc2N)cc1	7	-39	2	19	93*
CCCCN1C(=O)Cc2c1nc(N)c1c(N)nc(N(CCC)CCC)c(C#N)c21	-1	10	3	-2	39*
O=C(NCCn1ccnc1-c1ncccn1)Nc1cccs1	x	x	x	x	124*
CCN(CC)CCNC(=O)c1sc2c(cnc3ccc(OC)cc32)c1-c1ccccc1	x	x	x	x	-10
CCOC([O-])=Nc1c[n+](N2CCOCC2)no1	x	x	x	x	0
COc1ccc(C)cc1NC(=O)CSc1ccc(-c2ccccn2)nn1	-2	-8	10	-10	52*
c1ccc(C2Nc3ccccc3-c3nc4ccccc4n32)nc1 (stereo not given)	-3	-10	6	5	61*
CC(=O)C(=Nc1ccccc1Cl)NNc1ccc(Cl)cc1	1	-25	-17	-2	50*
CCCCOc1ccc(C(=O)N2CCC(c3nc4ccccc4[nH]3)CC2)cc1	x	x	x	x	91*
C=CC[C@@H](CC/C=C/C=C/CC/C=C\[C@@H]1CSC([C@@H]2C[C@@H]2C)=N1)OC	x	56*	x	x	-8
CCOc1ccc2nc(N(CCCN(C)C)C(=O)c3ccc(S(=O)(=O)N4CCCC4)cc3)sc2c1	1	-1	-10	-3	14
CCc1cccc(CC)c1NC(=S)NCCc1c(C)[nH]c2ccc(C)cc12	-1	-13	10	-10	9
CCOC(=O)[C@@]1(Cc2ccccc2)Cc2ccccc2N(C(C)=O)C1	x	x	x	x	-8
O=C(O)c1cc(N/N=C/c2ccc3c(c2)OCO3)ccc1Cl	6	-53	-4	-8	x
SMILES	3CLpro inhibitor	PrP UTR inh	PrPC surface inh	BJeLR lethal	PriA SSB inh
Cc1ccc(-c2nc(P(=O)(c3ccccc3)c3ccccc3)c(N3CCOCC3)o2)cc1	4	-16	-5	0	25
CC1CCN(c2c([N+](=O)[O-])nn(-c3ccc4c(c3)OCCO4)[n+]2[O-])CC1	1	-21	-10	-8	40*
Cc1ccc2c(c1)c(=O)c(-c1nc(-c3ccc(OCc4ccccc4)cc3)no1)cn2C	x	x	x	x	-9
COCCN1CCCc2ccc(NS(=O)(=O)c3ccc(C)cc3C)cc21	x	x	x	x	20
Cc1ccc(Nc2nc(N)nc(CCl)n2)cc1	0	-85	-6	-1	-9
O=C(CN1CC(=O)Oc2ccccc21)OCC(=O)c1ccc(F)cc1	3	-69	-5	-1	77*
O=C(N/N=C(\c1ccccc1)c1cccnc1)c1cccc(F)c1	-1	44	3	67*	x
c1ccc(OC2CC3CCC(C2)N3)nc1 (stereo not given)	x	x	x	x	96*
CN(C)CCCNC(=O)C[C@H]1C[C@H](C(=O)N2CCCCC2)[C@@]2(CCc3ccccc3)c3[nH]c4cc(-c5ccco5)ccc4c3CCN2C1=O	x	-3	-9	x	46*
Cc1cc(C)nc(SCC(=O)Nc2ccccc2[N+](=O)[O-])n1	2	-12	-15	1	12
CC(=O)c1ccccc1Oc1cc(NN2CCCCC2)c([N+](=O)[O-])cc1[N+](=O)[O-]	5	-10	-6	4	20
O=C(CCCN1C(=O)/C(=C/c2cccc(Br)c2)SC1=S)NCCCN1CCOCC1	1	-7	6	77*	3
CCN(Cc1ccccc1)S(=O)(=O)c1ccc(C(=O)N(CCCN(C)C)c2nc3cc(OC)ccc3s2)cc1	x	-13	-7	12	51*!
Cc1cc2cc(CNS(=O)(=O)N(C)C)ccc2[nH]1	-5	-12	-7	9	46*!
COc1ccc(-c2nc(C#N)c(N3CCCCC3)o2)cc1OC	x	x	x	x	59*
Cn1c(=O)c2c(SCC(=O)Nc3ccc(C(N)=O)cc3)nc(-c3ccccc3F)nc2n(C)c1=O	x	x	x	x	-13
CNC(=O)COC(=O)/C=C/c1ccc(F)cc1	1	-9	0	-18	-8
Cc1nn(-c2ccccc2)c(N2CCCCC2)c1C=NNC(=O)c1ccncc1	x	x	x	x	-6
CCCN1CCCc2cc(CCNS(=O)(=O)c3ccc(C)cc3C)ccc21	x	x	x	x	41*
N#Cc1c(N(CCO)CCO)nc(N)c2c(N)nc3c(c12)CC(=O)N3CC1CCCO1 (stereo not given)	-3	-22	-7	7	31
COc1ccc(S(=O)(=O)Nc2c(C(=O)O)[nH]c3ccccc23)c(OC)c1	1	-27	-4	8	-9
CC(=O)c1c(N2CCN(C)CC2)[nH]c(-c2ccccc2)nc1=S	-4	-6	-2	-4	46*
C=C1C(=O)O[C@@H]2C[C@@H](C)[C@H]3C=CC(=O)[C@]3(O)C[C@@H]12	x	-7	-10	66*	-4
O=C(Nc1ccc2c(c1)OCO2)c1ccc(N2CCCC2)c([N+](=O)[O-])c1	0	-42	24	-7	39*
O=C(NCCCn1ccnc1)C(=O)NCC1OCCN1C(=O)c1ccc2c(c1)OCO2 (stereo not given)	x	x	x	x	71*
SMILES	3CLpro inhibitor	PrP UTR inh	PrPC surface inh	BJeLR lethal	PriA SSB inh
CC1=Nc2cc(C(=O)NCC3CCCO3)ccc2Sc2ccc(C)cc21 (stereo not given)	5	-35	10	27	-16
CN(CCO)CC1COCCN1C(=O)c1ccc(Cl)s1 (stereo not given)	x	x	x	x	-18
N#Cc1nc(-c2ccco2)oc1N1CCN(c2ccccc2)CC1	3	-12	-1	-3	38*
O=C(Nc1ccc(Cl)cc1)c1cccc(Oc2ccccc2)c1	x	x	x	x	-14
CN(C)c1ccc(CCNC(=O)C(=O)NCCN2CCOCC2)cc1	x	x	x	x	1
Cc1ccc2c(C)c(C(=O)N3CCN(c4ncccn4)CC3)oc2c1C	4	-7	2	-4	85*
Cc1cccc(-c2sc(Nc3ccccc3)n[n+]2-c2ccc(F)cc2)c1	0	-22	-1	3	2
O=C(NCCc1ccccn1)c1ccc(NS(=O)(=O)c2ccc(F)cc2)cc1	-1	-1	8	-2	-5
Nc1cc2cccnc2c2ncccc12	x	x	x	x	152*
Oc1cccc2c(NC(=S)Nc3ccc(SC(F)F)cc3)cccc12	3	15	0	-3	48*
O=C(CNC(=O)c1ccco1)Nc1nc(-c2ccccn2)cs1	x	x	x	x	96*
Cc1ccc(NC(=O)CS(=O)(=O)c2cn(C)c3ccccc23)c(C)c1	x	-9	-9	0	104*
O=C(CSc1ccc(-c2ccccn2)nn1)Nc1ccc(Cl)cc1	x	x	x	x	31
CCN1CCN(CC(=O)N2N=C(c3cccs3)CC2c2ccc(OC)c(OC)c2)C(=O)C1=O (stereo not given)	-2	-11	-17	5	1
